# PubChem BioAssay AID1159580 (chemical genetic matrix, 2015)
# Screen size: about 5,500 compounds; about 2,000 (36%) were called active. Not shown: some 18% with an inconclusive outcome. The list shows a part of the results. Unmarked numbers belong to inactive results. Cut-off read from the data, not from the text of the source: active = normalized growth mostly below about 0.91 (no sharp cut-off); inconclusive = no clear call, values can overlap the other calls; inactive = mostly above about 0.92.
# Assay: chemical genetic growth profiling, strain panel (AID 1159580);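 note: tested at 20 µM; growth read once vehicle control cultures reached saturation at 30 °C; 1 = growth at the plate median or of vehicle wells; lower values mean less growth of the strain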
# Settings: S. cerevisiae deletion strains, growth OD
smiles,measurement,setting,value
CC(C)Oc1ccc2c(=O)cc(-c3ccccc3)oc2c1,normalized growth,"locus YAL013W, strain DEP1, stronger effect = lower value",0.892 (active)
same,normalized growth,"locus YAL021C, strain ccr4, stronger effect = lower value",0.956
same,normalized growth,"locus YAL026C, strain drs2, stronger effect = lower value",0.934
same,normalized growth,"locus YAL030W, strain snc1, stronger effect = lower value",0.955
same,normalized growth,"locus YBL061C, strain skt5, stronger effect = lower value",0.929
same,normalized growth,"locus YBR009C, strain hhf1, stronger effect = lower value",0.952
same,normalized growth,"locus YBR021W, strain FUR4, stronger effect = lower value",0.844 (active)
same,normalized growth,"locus YBR023C, strain chs3, stronger effect = lower value",0.944
same,normalized growth,"locus YBR171W, strain sec66, stronger effect = lower value",0.912
same,normalized growth,"locus YBR229C, strain ROT2, stronger effect = lower value",0.915
same,normalized growth,"locus YBR231C, strain swc5, stronger effect = lower value",0.937
same,normalized growth,"locus YBR279W, strain paf1, stronger effect = lower value",0.963
same,normalized growth,"locus YCL011C, strain gbp2, stronger effect = lower value",0.923
same,normalized growth,"locus YCL016C, strain dcc1, stronger effect = lower value",0.94
same,normalized growth,"locus YCL029C, strain bik1, stronger effect = lower value",0.88 (active)
same,normalized growth,"locus YCL061C, strain MRC1, stronger effect = lower value",0.918 (active)
same,normalized growth,"locus YCL069W, strain vba3, stronger effect = lower value",0.95
same,normalized growth,"locus YCR088W, strain abp1, stronger effect = lower value",0.933
same,normalized growth,"locus YDL005C, strain med2, stronger effect = lower value",0.96
same,normalized growth,"locus YDL035C, strain GPR1, stronger effect = lower value",0.984
same,normalized growth,"locus YDL040C, strain nat1, stronger effect = lower value",0.953
same,normalized growth,"locus YDL074C, strain BRE1, stronger effect = lower value",0.871
same,normalized growth,"locus YDL101C, strain DUN1, stronger effect = lower value",0.938
same,normalized growth,"locus YDL185W, strain tfp1, stronger effect = lower value",0.423 (active)
same,normalized growth,"locus YDL192W, strain arf1, stronger effect = lower value",0.884 (active)
same,normalized growth,"locus YDR001C, strain nth1, stronger effect = lower value",0.943
same,normalized growth,"locus YDR069C, strain doa4, stronger effect = lower value",0.972
same,normalized growth,"locus YDR101C, strain arx1, stronger effect = lower value",0.906 (active)
same,normalized growth,"locus YDR137W, strain rgp1, stronger effect = lower value",0.834 (active)
same,normalized growth,"locus YDR150W, strain NUM1, stronger effect = lower value",0.937
same,normalized growth,"locus YDR159W, strain sac3, stronger effect = lower value",0.919
same,normalized growth,"locus YDR162C, strain NBP2, stronger effect = lower value",0.953
same,normalized growth,"locus YDR195W, strain ref2",1.03
same,normalized growth,"locus YDR297W, strain sur2, stronger effect = lower value",0.95
same,normalized growth,"locus YDR318W, strain mcm21, stronger effect = lower value",0.885 (active)
same,normalized growth,"locus YDR334W, strain swr1, stronger effect = lower value",0.953
same,normalized growth,"locus YDR335W, strain msn5, stronger effect = lower value",0.962
same,normalized growth,"locus YDR388W, stronger effect = lower value",0.876 (active)
same,normalized growth,"locus YDR392W, strain spt3, stronger effect = lower value",0.358 (active)
same,normalized growth,"locus YDR502C, strain sam2, stronger effect = lower value",0.904 (active)
same,normalized growth,"locus YEL003W, strain gim4, stronger effect = lower value",0.887 (active)
same,normalized growth,"locus YEL037C, strain rad23, stronger effect = lower value",0.953
same,normalized growth,"locus YEL061C, strain CIN8 (second series), stronger effect = lower value",0.916
same,normalized growth,"locus YEL061C, strain CIN8, stronger effect = lower value",0.923 (active)
same,normalized growth,"locus YER015W, strain faa2, stronger effect = lower value",0.962
same,normalized growth,"locus YER016W, strain bim1, stronger effect = lower value",0.956
same,normalized growth,"locus YER110C, stronger effect = lower value",0.886 (active)
same,normalized growth,"locus YER111C, strain swi4, stronger effect = lower value",0.959
same,normalized growth,"locus YER155C, strain BEM2 (second series), stronger effect = lower value",0.679 (active)
same,normalized growth,"locus YER155C, strain BEM2, stronger effect = lower value",0.85 (active)
same,normalized growth,"locus YER167W, strain BCK2, stronger effect = lower value",0.925
same,normalized growth,"locus YFR010W, strain ubp6, stronger effect = lower value",0.936
same,normalized growth,"locus YGL078C, strain dbp3, stronger effect = lower value",0.815 (active)
same,normalized growth,"locus YGL086W, strain mad1, stronger effect = lower value",0.91 (active)
same,normalized growth,"locus YGL167C, strain pmr1, stronger effect = lower value",0.946
same,normalized growth,"locus YGL173C, strain kem1, stronger effect = lower value",0.943
same,normalized growth,"locus YGL227W, strain vid30, stronger effect = lower value",0.905 (active)
same,normalized growth,"locus YGL240W, strain doc1, stronger effect = lower value",0.901
same,normalized growth,"locus YGL248W, strain PDE1, stronger effect = lower value",0.912
same,normalized growth,"locus YGL253W, strain hxk2, stronger effect = lower value",0.926
same,normalized growth,"locus YGR078C, strain PAC10, stronger effect = lower value",0.903
same,normalized growth,"locus YGR135W, strain pre9, stronger effect = lower value",0.907
same,normalized growth,"locus YGR252W, strain gcn5, stronger effect = lower value",0.827
same,normalized growth,"locus YHR013C, strain ard1, stronger effect = lower value",0.859
same,normalized growth,"locus YHR027C, strain rpn1, stronger effect = lower value",0.947
same,normalized growth,"locus YHR030C, strain SLT2, stronger effect = lower value",0.92
same,normalized growth,"locus YHR079C, strain IRE1 (second series), stronger effect = lower value",0.888 (active)
same,normalized growth,"locus YHR094C, strain hxt1, stronger effect = lower value",0.879 (active)
same,normalized growth,"locus YHR129C, strain ARP1, stronger effect = lower value",0.916 (active)
same,normalized growth,"locus YHR142W, strain chs7, stronger effect = lower value",0.735 (active)
same,normalized growth,"locus YHR200W, strain rpn10, stronger effect = lower value",0.869 (active)
same,normalized growth,"locus YIL066C, strain RNR3, stronger effect = lower value",0.939
same,normalized growth,"locus YIL073C, strain SPO22, stronger effect = lower value",0.921
same,normalized growth,"locus YIL125W, strain kgd1, stronger effect = lower value",0.715 (active)
same,normalized growth,"locus YIR030C, strain dcg1, stronger effect = lower value",0.878 (active)
same,normalized growth,"locus YJL092W, strain hpr5, stronger effect = lower value",0.928
same,normalized growth,"locus YJL095W, strain BCK1 (second series), stronger effect = lower value",0.948
same,normalized growth,"locus YJL095W, strain BCK1, stronger effect = lower value",0.888
same,normalized growth,"locus YJL115W, strain asf1, stronger effect = lower value",0.958
same,normalized growth,"locus YJL129C, strain trk1, stronger effect = lower value",0.815 (active)
same,normalized growth,"locus YJL134W, strain LCB3, stronger effect = lower value",0.909 (active)
same,normalized growth,"locus YJL154C, strain vps35, stronger effect = lower value",0.952
same,normalized growth,"locus YJL164C, strain tpk1, stronger effect = lower value",0.923
same,normalized growth,"locus YJL166W, strain qcr8, stronger effect = lower value",0.893 (active)
same,normalized growth,"locus YJL168C, strain set2, stronger effect = lower value",0.872 (active)
same,normalized growth,"locus YJL187C, strain SWE1 (second series), stronger effect = lower value",0.906
same,normalized growth,"locus YJL187C, strain SWE1, stronger effect = lower value",0.951
same,normalized growth,"locus YJR043C, strain POL32, stronger effect = lower value",0.941
same,normalized growth,"locus YJR075W, strain HOC1, stronger effect = lower value",0.904
same,normalized growth,"locus YKL009W, strain mrt4, stronger effect = lower value",0.452 (active)
same,normalized growth,"locus YKL068W, stronger effect = lower value",0.797 (active)
same,normalized growth,"locus YKL085W, strain MDH1 (second series), stronger effect = lower value",0.667 (active)
same,normalized growth,"locus YKL085W, strain MDH1, stronger effect = lower value",0.667 (active)
same,normalized growth,"locus YKL160W, strain elf1, stronger effect = lower value",0.913
same,normalized growth,"locus YKL190W, strain CNB1, stronger effect = lower value",0.945
same,normalized growth,"locus YKR001C, strain vps1, stronger effect = lower value",0.83 (active)
same,normalized growth,"locus YKR026C, strain gcn3, stronger effect = lower value",0.934
same,normalized growth,"locus YKR091W, strain srl3, stronger effect = lower value",0.965
same,normalized growth,"locus YLL001W, strain dnm1, stronger effect = lower value",0.951
same,normalized growth,"locus YLL026W, stronger effect = lower value",0.955
same,normalized growth,"locus YLL041C, strain sdh2, stronger effect = lower value",0.957
same,normalized growth,"locus YLR027C, strain aat2, stronger effect = lower value",0.957
same,normalized growth,"locus YLR039C, strain RIC1, stronger effect = lower value",0.815
same,normalized growth,"locus YLR058C, strain SHM2, stronger effect = lower value",0.915
same,normalized growth,"locus YLR102C, strain apc9, stronger effect = lower value",0.881 (active)
same,normalized growth,"locus YLR221C, strain rsa3, stronger effect = lower value",0.895 (active)
same,normalized growth,"locus YLR258W, strain gsy2, stronger effect = lower value",0.948
same,normalized growth,"locus YLR262C, strain YPT6 (second series), stronger effect = lower value",0.821 (active)
same,normalized growth,"locus YLR262C, strain YPT6, stronger effect = lower value",0.861
same,normalized growth,"locus YLR268W, strain sec22, stronger effect = lower value",0.906
same,normalized growth,"locus YLR320W, strain mms22, stronger effect = lower value",0.785 (active)
same,normalized growth,"locus YLR330W, strain CHS5, stronger effect = lower value",0.896 (active)
same,normalized growth,"locus YLR342W, strain FKS1 (second series), stronger effect = lower value",0.911
same,normalized growth,"locus YLR342W, strain FKS1, stronger effect = lower value",0.916
same,normalized growth,"locus YLR357W, strain rsc2, stronger effect = lower value",0.869
same,normalized growth,"locus YLR370C, strain arc18, stronger effect = lower value",0.941
same,normalized growth,"locus YLR371W, strain rom2, stronger effect = lower value",0.898 (active)
same,normalized growth,"locus YLR384C, strain iki3, stronger effect = lower value",0.944
same,normalized growth,"locus YLR418C, strain cdc73, stronger effect = lower value",0.814 (active)
same,normalized growth,"locus YML016C, strain PPZ1, stronger effect = lower value",0.91 (active)
same,normalized growth,"locus YML032C, strain rad52, stronger effect = lower value",0.908
same,normalized growth,"locus YML120C, strain ndi1, stronger effect = lower value",0.963
same,normalized growth,"locus YML124C, strain tub3, stronger effect = lower value",0.867 (active)
same,normalized growth,"locus YMR058W, strain fet3, stronger effect = lower value",0.916
same,normalized growth,"locus YMR078C, strain ctf18, stronger effect = lower value",0.839 (active)
same,normalized growth,"locus YMR125W, strain sto1, stronger effect = lower value",0.953
same,normalized growth,"locus YMR129W, stronger effect = lower value",0.952
same,normalized growth,"locus YMR205C, strain PFK2, stronger effect = lower value",0.844 (active)
same,normalized growth,"locus YMR223W, strain ubp8, stronger effect = lower value",0.9 (active)
same,normalized growth,"locus YMR231W, strain pep5, stronger effect = lower value",0.969
same,normalized growth,"locus YMR263W, strain SAP30, stronger effect = lower value",0.893
same,normalized growth,"locus YMR307W, strain GAS1, stronger effect = lower value",0.791
same,normalized growth,"locus YNL067W, strain RPL9B, stronger effect = lower value",0.93
same,normalized growth,"locus YNL071W, strain lat1, stronger effect = lower value",0.734 (active)
same,normalized growth,"locus YNL128W, strain TEP1, stronger effect = lower value",0.941
same,normalized growth,"locus YNL209W, strain ssb2, stronger effect = lower value",0.971
same,normalized growth,"locus YNL233W, strain BNI4, stronger effect = lower value",0.901
same,normalized growth,"locus YNL248C, strain rpa49, stronger effect = lower value",0.919
same,normalized growth,"locus YNL250W, strain rad50, stronger effect = lower value",0.767 (active)
same,normalized growth,"locus YNL271C, strain bni1, stronger effect = lower value",0.794 (active)
same,normalized growth,"locus YNL298W, strain CLA4, stronger effect = lower value",0.538 (active)
same,normalized growth,"locus YNL307C, strain MCK1, stronger effect = lower value",0.848 (active)
same,normalized growth,"locus YNL322C, strain KRE1 (second series), stronger effect = lower value",0.946
same,normalized growth,"locus YNR049C, strain mso1, stronger effect = lower value",0.943
same,normalized growth,"locus YNR052C, strain pop2, stronger effect = lower value",0.908 (active)
same,normalized growth,"locus YOL012C, strain htz1",1.5
same,normalized growth,"locus YOL147C, strain pex11, stronger effect = lower value",0.872 (active)
same,normalized growth,"locus YOR001W, strain rrp6, stronger effect = lower value",0.896
same,normalized growth,"locus YOR061W, strain CKA2, stronger effect = lower value",0.912
same,normalized growth,"locus YOR069W, strain VPS5, stronger effect = lower value",0.925 (active)
same,normalized growth,"locus YOR070C, strain gyp1, stronger effect = lower value",0.961
same,normalized growth,"locus YOR080W, strain dia2, stronger effect = lower value",0.965
same,normalized growth,"locus YOR083W, strain WHI5, stronger effect = lower value",0.928
same,normalized growth,"locus YOR106W, strain vam3, stronger effect = lower value",0.917
same,normalized growth,"locus YOR136W, strain idh2, stronger effect = lower value",0.938
same,normalized growth,"locus YOR144C, strain elg1, stronger effect = lower value",0.874 (active)
same,normalized growth,"locus YOR184W, strain ser1, stronger effect = lower value",0.9
same,normalized growth,"locus YOR265W, strain rbl2, stronger effect = lower value",0.96
same,normalized growth,"locus YOR270C, strain vph1, stronger effect = lower value",0.731 (active)
same,normalized growth,"locus YOR290C, strain snf2, stronger effect = lower value",0.797 (active)
same,normalized growth,"locus YOR316C, strain cot1, stronger effect = lower value",0.875 (active)
same,normalized growth,"locus YPL051W, strain arl3, stronger effect = lower value",0.897 (active)
same,normalized growth,"locus YPL078C, strain atp4, stronger effect = lower value",0.905
same,normalized growth,"locus YPL106C, strain sse1, stronger effect = lower value",0.928
same,normalized growth,"locus YPL240C, strain hsp82, stronger effect = lower value",0.95
same,normalized growth,"locus YPR119W, strain clb2, stronger effect = lower value",0.856 (active)
same,normalized growth,"locus YPR141C, strain kar3, stronger effect = lower value",0.802 (active)
same,normalized growth,"locus YPR163C, strain tif3, stronger effect = lower value",0.906 (active)
same,normalized growth,"locus YPR167C, strain met16, stronger effect = lower value",0.873 (active)
same,normalized growth,"strain wtn01, stronger effect = lower value",0.909
